The values that follow come from PubChem BioAssay AID1259415 (National Center for Advancing Translational Sciences (NCATS), 2018).

Among all 410,000 compounds or so, about 18,000 (4.4%) were called active. About 7% were inconclusive and are not listed. Rule as the data show it: active = activity change below about -60%; inconclusive = no clear call, values can overlap the other calls; inactive = above about -39%. For the sample, actives were picked, then their nearest neighbours and some compounds at random.
% is scaled to controls: 0 for no effect and ±100 for the full control effect.

The nature of the assay: qHTS Assay for inhibitors of the human cytomegalovirus (HCMV). The conditions noted are these: HFF cells, HCMV-luciferase reporter, 72 h; at 57.5 µM; active compounds read low. A digest of the protocol: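 Two-dose cell screen: HFF monolayers treated with compounds and infected with luciferase-expressing HCMV at 1 PFU/cell, 72 h at 37C, then lysed for luciferase measurement.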
Turning to `COc1ccc(C2CC(=O)Nc3c2c(=O)nc2c(C)cccn32)cc1OC` (centres undefined), the activity change, negative = inhibition is 3.37% (inactive).

Consider `COc1ccccc1CNS(=O)(=O)CC12CCC(CC1=O)C2(C)C` (centres undefined), for which the activity change, negative = inhibition was 6.14% (inactive).

Turning to `CCOC(=O)c1cc(OC(=O)c2ccccc2Cl)n(-c2ccccc2)n1`, the activity change, negative = inhibition was -20.3% (inactive).

For `CC(=O)Nc1ccc2nc(SCCOc3cc(C)cc(C)c3)sc2c1`, the activity change, negative = inhibition is -35% (inactive).

In the case of `COC(=O)C(c1ccccc1)N1CCCCCC1` (centres undefined), the activity change, negative = inhibition was -22.2% (inactive).

With `Cc1cccc(NS(=O)(=O)c2cc(Cl)ccc2Cl)n1`, the activity change, negative = inhibition is -15.4% (inactive).

`Cn1nnnc1SCCNCc1ccc(Cl)c(Cl)c1`: the activity change, negative = inhibition was 6.59% (inactive).

In the case of `CC(C)c1ccc(Cn2c(COc3ccccc3)nc3ccccc32)cc1`, the activity change, negative = inhibition is 57.2% (inactive).

For the compound `Cc1ccccc1Nc1scc(-c2ccc(Br)cc2)[n+]1-c1ccccc1C`, the activity change, negative = inhibition was -68.6% (active).

As to `O=C(CCc1nc2sc3c(c2c(=O)[nH]1)CCCC3)NCC(=O)Nc1ccccc1Br`, the activity change, negative = inhibition was -4.74% (inactive).

Turning to `CCn1c(SCC(=O)NC2CCCC2)nnc1-c1ccoc1C`, the activity change, negative = inhibition is -17.9% (inactive).

Turning to `COC1=CC=C2[C@H]3Cc4ccc(OC)c5c4[C@@]2(CCN3C)C1O5` (some centres undefined), the activity change, negative = inhibition is 23.5% (inactive).

With `Cc1nc(S(=O)(=O)c2ccc(Br)cc2)nc2c1CCC2`, the activity change, negative = inhibition is 6.93% (inactive).

As to `Cc1cccc(C)c1NC(=O)C1CCCN1C(=O)OC(C)(C)C` (centres undefined), the activity change, negative = inhibition was -2.93% (inactive).

Regarding `Cc1ccc(C(=O)Nc2ccccc2F)cc1S(=O)(=O)N1CCOCC1`, the activity change, negative = inhibition was 31.5% (inactive).

For `Cc1ccc(C)c(OCCC(=O)Nc2cccc(S(=O)(=O)N3CCCC3)c2)c1`, the activity change, negative = inhibition is -23.7% (inactive).

`COc1ccc(NC(=O)C[C@H]2C(=O)N(CCc3ccccc3)C[C@@H]2C)cc1`: the activity change, negative = inhibition was 5.53% (inactive).

Consider `COC(=O)c1cnc(Nc2cc(C)ccc2OC)c2ccccc12`, for which the activity change, negative = inhibition is -31.5% (inactive).

Take `O=C(C1CCN(S(=O)(=O)c2cnc[nH]2)CC1)N1CCN(Cc2ccc3c(c2)OCO3)CC1`: the activity change, negative = inhibition is 9.71% (inactive).

In the case of `COc1cc(C2c3c(oc4ccccc4c3=O)C(=O)N2c2nc(C)c(C)s2)ccc1O` (centres undefined), the activity change, negative = inhibition was -20.1% (inactive).

In the case of `CCC(=O)N1CCc2cc(CNC(=O)Nc3ccccc3Cl)ccc21`, the activity change, negative = inhibition is 38.6% (inactive).

For the compound `CC1(C)CCSC(/C=C/c2ccccc2)=N1`, the activity change, negative = inhibition is -97.3% (active).

Take `CCCNC(=O)c1ccc(N2CCC3(CC2)CC(c2cccc(Br)c2)=NO3)c(NC(=O)c2ccco2)c1`: the activity change, negative = inhibition was -2.24% (inactive).

`COc1ccccc1NC(=O)CN(c1ccccc1OC)S(=O)(=O)c1ccccc1`: the activity change, negative = inhibition was -93.1% (active).
